In PubChem BioAssay (EPA / NIEHS) one finds outcome and AC50 data, which are given here for 28 compounds.

The structures appear in SMILES notation. Records with an inconclusive call do not appear. Calls of active or inactive are those of the source. Rule for the calls: active = hit-call score of the fitted dose curve at least 0.9, where 1 is the maximum; inconclusive = response in the unintended direction; inactive = score below 0.9.

Chain of human RAR-related Orphan Receptor gamma (RORg), RORC (gene 6097) (P51449 whole entry, looked up, the tested form may be a part): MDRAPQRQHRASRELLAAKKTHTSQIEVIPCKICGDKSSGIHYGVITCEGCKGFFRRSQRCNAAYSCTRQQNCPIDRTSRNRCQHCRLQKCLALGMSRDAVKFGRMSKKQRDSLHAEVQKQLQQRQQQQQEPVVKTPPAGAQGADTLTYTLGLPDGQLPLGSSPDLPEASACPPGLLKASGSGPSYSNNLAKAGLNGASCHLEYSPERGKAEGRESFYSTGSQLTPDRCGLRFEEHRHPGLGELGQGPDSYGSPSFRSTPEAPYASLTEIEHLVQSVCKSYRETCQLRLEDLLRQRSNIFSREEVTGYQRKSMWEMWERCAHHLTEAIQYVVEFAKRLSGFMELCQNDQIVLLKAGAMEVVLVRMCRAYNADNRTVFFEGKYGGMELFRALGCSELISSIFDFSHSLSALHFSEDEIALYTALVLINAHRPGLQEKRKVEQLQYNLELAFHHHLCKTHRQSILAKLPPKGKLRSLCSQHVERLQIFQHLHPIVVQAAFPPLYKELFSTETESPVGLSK

This test addresses human RAR-related Orphan Receptor gamma (RORg), RORC (gene 6097) (UniProt P51449). As to the kind of experiment: ATG_RORg_TRANS: Attagene TRANS-FACTORIAL HepG2 Assay for human RAR-related Orphan Receptor gamma (RORg) (AID 2283011).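 For AC50: potency for induction of reporter transcripts above DMSO so activators.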 In outline:
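Reporter transcripts from a transfected RORg-GAL4 chimera in HepG2 cells were quantified 24 h after dosing by RT-PCR, 6-FAM labelling, HpaI digestion and capillary electrophoresis; increases over DMSO baseline were fitted.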
For the compound `CCN(CCC#N)c1ccc(N=Nc2ccc([N+](=O)[O-])cc2)cc1`, the compound was called inactive. Take `CCCCC1(COC(=O)CCC(=O)O)C(=O)N(c2ccccc2)N(c2ccccc2)C1=O`: the outcome was inactive.

Consider `COc1ccccc1[N+](=O)[O-]`, for which the call was inactive. Turning to `CCCN(CCC)S(=O)(=O)c1ccc(C(=O)O)cc1`, the result was inactive. On to `O=[N+]([O-])c1ccc(O)cc1C(F)(F)F`, for which the result was inactive. In the case of `COCCOC(=O)c1ccccc1C(=O)OCCOC`, the result was inactive. Regarding `CC(=O)OCCCc1ccccc1`, the compound was classed as inactive. In the case of `O=C(O)c1ccc(O)cc1`, the outcome was inactive. On the same count and under the same terms, then `C=CCN(CC=C)CC=C`, with “inactive”; and `CC1CCC(C(C)C)C(O)C1` (stereo not drawn), with “inactive”; and `CC1(C)O[C@@H]2C[C@H]3[C@@H]4CCC5=CC(=O)C=C[C@]5(C)[C@@]4(F)[C@@H](O)C[C@]3(C)[C@]2(C(=O)CO)O1`, with “inactive”. The same measure, in the same setting: then `OCC#CCO`, with “inactive”; and `CCCC(=O)OCCc1ccccc1`, with “inactive”; and `CCCCOCC`, with “inactive”. For `Nc1ccc(Cl)c([N+](=O)[O-])c1`, the compound was classed as inactive. With `CCOC(=O)CCc1ccccc1`, the result was inactive.

Turning to `COc1cc(C(C)C)ccc1C`, the compound was called inactive. As for `COC(C)(C)CCO`, the outcome was inactive. Still for that read-out and setting: the entry for `CCCCC(CC)COC(=O)c1ccc(O)cc1` (stereo not drawn) is “inactive”. In the case of `CCCCCC(C)=O`, the outcome was inactive. The same measure, in the same setting: then `CCCCCCC(O)CCCCCCCCCCC(=O)O` (stereo not drawn), with “inactive”; and `CCOc1ccc(NC(=O)CC(C)O)cc1` (stereo not drawn), with “inactive”.

Take `CC(=O)CC(=O)Nc1ccc(C)cc1C`: the compound was classed as inactive. Take `CCCCCCOC(=O)C(C)C`: the compound was classed as inactive. `CC(C)(C)C1=CC(=O)C(C(C)(C)C)=CC1=O`: the AC50 is 72 µM (active). For the compound `CC(C)OCCO`, the compound was classed as inactive. `CCCCCCCC(=O)OCCCCCC`: the result was inactive.

For the compound `COCCOCCOCCO`, the outcome was inactive.
